Bioassay records as filed in PubChem BioAssay.
HP1b binding inh: HTS for Inhibitors of HP1-beta Chromodomain Interactions with Methylated Histone Tails; Chromobox protein homolog 1 (Homo sapiens), P83916; AlphaScreen HP1-beta / biotin-H3K9me3 peptide binding; Potency, µM (highest dose often 114 µM), for the others: at the top dose activity change, negative = inhibition, actives largely listed as inhibitors; actives 0.56% (n = 390,000); AID 540317, 2011; note: potency is the fitted concentration of half-maximal effect; nearly all actives have a fitted effect of over 70% in size
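HP1-beta protein (50 nM final) preincubated 30 min at room temperature with biotinylated H3(1-18)K9me3 peptide (50 nM) in PBS pH 7.4, 0.01% Tween-20, then compound added for 30 min. AlphaScreen streptavidin donor/nickel chelate acceptor beads (10 ug/mL final), 30 min dark, luminescence read.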
PI5P4K alpha inh: qHTS for Inhibitors of phosphatidylinositol 5-phosphate 4-kinase (PI5P4K); Phosphatidylinositol 5-phosphate 4-kinase type-2 alpha (Homo sapiens), P48426; PI5P4Kalpha enzyme, ADP-Glo luminescence, 60 min; active compounds read low; max response, %; actives 1.2% (n = 330,000); AID 652105, 2013; active = max response of -50% or lower; inconclusive = between -30% and -50%; inactive = -30% or higher; note: value at the top dose of about 77 µM; % is set by controls: 0 for no effect and ±100 for the full control effect
Target sequence (P48426 whole entry, looked up): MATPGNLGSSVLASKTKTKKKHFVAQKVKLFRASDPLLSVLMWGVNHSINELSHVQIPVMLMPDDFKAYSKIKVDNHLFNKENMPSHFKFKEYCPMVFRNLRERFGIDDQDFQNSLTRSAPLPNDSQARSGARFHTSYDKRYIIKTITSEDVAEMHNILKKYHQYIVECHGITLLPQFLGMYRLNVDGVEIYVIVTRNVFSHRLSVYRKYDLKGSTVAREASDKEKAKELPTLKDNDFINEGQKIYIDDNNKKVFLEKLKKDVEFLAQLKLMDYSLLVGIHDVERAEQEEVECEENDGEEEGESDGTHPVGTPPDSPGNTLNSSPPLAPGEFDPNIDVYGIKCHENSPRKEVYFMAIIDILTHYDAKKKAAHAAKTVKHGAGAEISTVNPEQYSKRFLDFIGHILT
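ADP-Glo luminescence end-point after a 60 min room-temperature kinase reaction. PI5P4Kalpha and substrate in HEPES pH 7.4 buffer with EGTA, 0.1% CHAPS and 5% DMSO; ATP at 5 microM final.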
JMJD2A Tudor inh: qHTS Assay for Inhibitors of JMJD2A-Tudor Domain | actives 4.4% (n = 390,000) | AlphaScreen JMJD2A-Tudor / H3K4me3 peptide binding | Lysine-specific demethylase 4A (Homo sapiens), O75164 | Potency, µM (doses to about 114 µM), inactives show at the top dose activity change, negative = inhibition, usual class: inhibitors; note: potency is the fitted concentration of half-maximal effect; % is set by controls: 0 for no effect and ±100 for the full control effect; nearly all actives have a fitted effect of over 50% in size
PLK1 PBD inh: qHTS for Inhibitors of PLK1-PDB (polo-like kinase 1 - polo-box domain): Primary Screen | Serine/threonine-protein kinase PLK1 (Homo sapiens), P53350 | Plk1 PBD binding of FITC phosphopeptide, fluorescence polarization | Potency, µM, without a hit: max response, negative = inhibition, usual class: inhibitors | actives 2.8% (n = 360,000) | AID 720504, 2013; note: potency is the fitted concentration of half-maximal effect; series mostly up to about 57 µM; % is set by controls: 0 for no effect and ±100 for the full control effect; nearly all actives have a fitted effect of over 65% in size
BAZ2B inh: qHTS Assay for Inhibitors of BAZ2B; Potency, µM (top dose mostly 114 µM), for inactives: at the top dose activity change, negative = inhibition, most hits filed as inhibitors; actives 4.4% (n = 360,000); AlphaScreen BAZ2B-H3K14Ac peptide displacement; AID 504333, 2011; note: potency is the fitted concentration of half-maximal effect; % is set by controls: 0 for no effect and ±100 for the full control effect; nearly all actives have a fitted effect of over 60% in size
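Multi-concentration screen (max 110 uM) measuring displacement of acetylated histone H3 peptide from BAZ2B by AlphaScreen, using 50 nM protein, 50 nM peptide and 10 ug/mL streptavidin donor plus Ni-chelate acceptor beads.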
G9a inh: qHTS Assay for Inhibitors of Histone Lysine Methyltransferase G9a. G9a H3K9 monomethylation, AlphaScreen, 2 h. actives 8.8% (n = 350,000). Potency, µM (doses to about 102 µM), for the others: at the top dose activity, negative = inhibition, actives largely listed as inhibitors. Histone-lysine N-methyltransferase EHMT2 (Homo sapiens), Q96KQ7; note: potency is the fitted concentration of half-maximal effect; % is set by controls: 0 for no effect and ±100 for the full control effect; nearly all actives have a fitted effect of over 75% in size
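Compounds were preincubated with 20 nM G9a for 15 min, after which biotinylated H3K9 peptide (500 nM) and SAM (20 uM) started a 2 h room-temperature reaction. Monomethylated product was quantified by antibody-based AlphaScreen chemiluminescence.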
Starred values were filed as active, the others as inactive; u = inconclusive; x = not tested or not shown; [ ] = dose if it differs, or a comment. The list is not random: actives were taken first. Their share in the collection is about 12%. Unless noted, calls come from the whole dose curve; as a rule, active = well fitted curve in the direction sought with a large enough effect; inconclusive = small, poorly fitted or top-dose-only effect, or another doubt; inactive = no such curve, though single readings can be large; an effect the other way counts as inactive or inconclusive.

SMILES	HP1b binding inh	PI5P4K alpha inh	JMJD2A Tudor inh	PLK1 PBD inh	BAZ2B inh	G9a inh
O=C(NN1C(=O)/C(=C/c2ccc(O)cc2)SC1=S)c1ccccc1O	u	u	50.1µM*	77.2%	39.8µM*	u
COc1ccc(S(=O)(=O)N2CCOCC2)cc1NC(=O)CN1C(=O)NC2(CCCC2)C1=O	41.3%	-0.5	4.4%	-0.1%	53.6%	88.5%[12.7 µM]
Cn1c(-c2ccc(F)cc2)cnc1SCC(=O)Nc1ccccc1N1CCOCC1	18.0%	-1.5	-27.8%	-7.3%	u	44.7µM*
COCCNC(=O)COC(=O)CSCc1nc2ccccc2s1	19.2%	x	-14.8%	-9.4%	8.5%	79.4µM*
Cc1ccccc1C(=O)Nc1ccccc1OCc1cc(=O)n2ccccc2n1	13.0%[57 µM]	x	-18.5%	x	9.4%	0.7%[59 µM]
Cc1ccc(/C=C/C(=O)Nc2ccc(Oc3ccccc3)cc2)o1	u	u	-33.2%	-11.4%	u	11.2µM*
CC(NC(=O)c1ccccc1F)c1nnc(SCC(=O)NC2=NCCS2)n1C (stereo not drawn)	-7.9%	12.4	-11.4%	-10.3%	-0.7%	u
O=C(CCn1c(=S)[nH]c2ccccc2c1=O)N1CCCCC1	4.9%[57 µM]	-1.2	-7.6%	-13.4%	-10.7%	x
C[C@@H]1COC(=O)[C@@H](CC(=O)OC(C)(C)C)C/C=C\C[C@@H](CC(=O)N[C@H](CO)Cc2ccccc2)C(=O)N1	57.5%	1.8	3.5%	3.1%	x	x
Cc1cc(C(=O)N2CCc3c([nH]c4ccccc34)C2c2cccc(Cl)c2)nn1C (stereo not drawn)	1.6%	-3.6	u	6.3%	u	39.8µM*
O=C(COC(=O)Cc1ccccc1F)NNC(=O)c1ccc([N+](=O)[O-])cc1	-0.3%	2.7	-17.3%	-8.5%	9.9%	-3.4%
O=S(=O)(c1ccc(F)cc1)N1CCN(CC2CC3C=CC2C3)CC1 (stereo not drawn)	u	-6.8	11.2µM*	-6.2%	50.1µM*	22.4µM*
O=C1N(Cc2cccnc2)C[C@@H]2C[C@@H](c3ccc(-c4ccccc4)cc3)N3CCC[C@@]123	18.2%	-14.2	-22.3%	-12.5%	-29.8%	50.1µM*
CCN(CCCNC(=O)CN1C(=O)COc2ccccc21)c1cccc(C)c1	-24.0%	x	u	-5.2%	u	22.4µM*
CCCCn1nnnc1C(c1cc2ccccc2o1)N1CCN(c2ncccc2C#N)CC1 (stereo not drawn)	x	17.0	x	5.9%	x	x
CCOc1ccccc1-n1nnc(-c2nsc(NC(=O)c3ccc(C)cc3)n2)c1C	11.5%	x	-22.7%	x	0.7%	-0.2%[59 µM]
Cc1ccc(CNC(=O)c2ccc3c(c2)nc2n3CCCC2)cc1	25.5%[57 µM]	x	0.6%	x	1.9%	10.2%[59 µM]
N#CCCN(Cc1cccnc1)C(=S)NC(=O)c1ccco1	12.0%	0.6	22.4µM*	-5.5%	u	10µM*
O=C(COC(=O)CCN1C(=O)/C(=C\C=C\c2ccccc2)SC1=S)Nc1cc(F)ccc1F	u	-51.1*	39.8µM*	-22.9%	20µM*	u
O=C(NC(=S)Nc1ccccc1C(=O)O)c1ccc2ccccc2c1	-15.3%	-23.5	-26.6%	u	-22.3%	28.2µM*
COCCN1CCN(C(=O)c2cc(COc3cncc(Cl)c3)on2)CC1	33.0%	0.7	-11.0%	-0.1%	-11.2%	9.9%
COc1ccc(-c2n[nH]c(=S)n2-c2ccc(C)cc2)cc1OC	26.5%	-1.2	6.31µM*	-11.5%	-13.9%	3.98µM*
